# System: PPARg:RXRa 90nM:30nM, anti-RXR (NR concentration 90 nM, RXRa partner concentration 30 nM)
# Assay: PBM binding z-score (relative to random genomic background probes); higher = stronger binding; sequences stand for … in GC…GCGATTGACAGCGTAGAATGAAGG
# Outline: (§1)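 Scanned fluorescence from custom Agilent 4×180K protein-binding microarrays was regression-normalized. Binding z-scores use random background probes as reference. Ligand-free nuclear receptor dimers were incubated on the arrays for 1 h and detected with antibodies against each partner (one per run).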
row,Sequence,PBM binding z-score
1,CTCCAAAGGTCGTGCTCAGGTGAGTATACCAAAC,3.35
2,TAGCCAAGGTCATGGGCCAGTATACCACGCGAAC,4.55
3,CGAACTACGTCAGAACAGGACAGTGAAGGATGAT,-0.37
4,ATATGTTGGTTATCGGGTCATTCAGTTTGCGCAT,1.65
5,ACAGACAGGTTATGAAGGTAACTCAGGCTATCAT,0.403
6,CCGACTGGGGCAGAAAGGATACCATACCATCCGG,-0.344
7,TCACGGAGGACACGAAAGGTCAGAGCTCGACATC,2.43
8,TGTCAAAGTTCAAAGGCAACGTAAGTATCCACAC,7.03
9,CCTCGCAGGCCAATCTGGGTCACTCAAGGCTTGA,1.3
10,GCGACTGGGGCATCAGCAGGTTACCATTACTTAA,0.0982
11,TAGCCTAGGTCATGGGCCAGTATCCCACGCGAAC,2.6
12,TCATATAGGTAAAAGGTGAAATTCGGTGTGGTAA,8.89
13,CCTATTAGATGACCATAAGGGCAACCGAAGCTCG,0.0156
14,AGAACGAGGGCACGCTGAGTTGGTAGCAGAGTAG,0.942
15,AGCACGAGGGCAATGAGTTGATAGCACGGGTGGC,-0.265
16,CCGACTGGGGCATAAAGTTACCATAAGCCAGCCC,0.313
17,CGAACTAGGTCATCCAGGACAGTAAATACATTGA,5.68
18,ATCTCTAGGTGAAGATAGTTCAGTGAATGCAAAT,0.885
19,ACTATTAGTTGACTTGGGGCAACCGATACGACGC,0.389
20,TAGCTTAGGTCATTGGGCCAGTATAGTACGCATC,2.18

row,Sequence,PBM binding z-score
1,AGAATGCGGTTATTAAGATCAGGGAATTGCGGTC,-0.182
2,TCTTGTAGATAAGCAGGTTAAGAAAGCTGGCCAA,1.65
3,GCATATAGGTAATACAAGGTGAAAGTTCGATTGT,3.58
4,GATACAGGGTCAAGGCCAGACTACGCGTATTGAT,4.87
5,TCGGCTAGGTCAGTTGGTCAGCTAACGAGCTGCC,1.11
6,AGTAAAAGTTCAGGACGAGGTAACGTAAAGCACG,1.29
7,AGAACGAGGGCAATGAGTTGATAACACGGGTGGC,0.611
8,TGAATGAGGTTATAAGCTCAGGGAACGTTGCAAA,1.54
9,TCTATTAGTTGATTAGGGCATCCGAAACAGCGGA,2.78
10,ATATGTAGGTTAAGGGTAATTCAGGTTGGTTCGC,8.33
11,CAAACTAGGTCACAGAGGTCAAATTCCGTGCGTA,8.61
12,CGAACGAGGGCATGAGTGGATAGCAAATGCCGAT,0.449
13,CCGAGTAGGTTATGGGGCATTCCGGCAACGGTGA,3.99
14,CGTCCCAGGTCATAGGAGGTCAGTGAAGACAGAT,2.74
15,TTACCAAGTTGAAGGTCGTTGATCCCTCTGTAGA,2.27
16,GCACCAAGGTGAATAGGTCGTTGATGAGTAGGCG,0.742
17,ATCGAAAGGTCGTGAGGTGAGTAGACAGAAAGGC,3.08
18,CGAACTAGGTGATCCAGGACAGTGAATACATTGA,1.09
19,TCTTGTAGATTAACAGGAGGTTAAGAAAGATCGA,1.89
20,AGAATGAGGTTATTAATATCAGGGAATTGCGGTC,1.35

# System: PPARg:RXRa DBDmut IVT, anti-RXR (DBD mutation: RXRa K156A/R161A, NR concentration 270 nM, RXRa partner concentration 90 nM)
# Assay: as above
# Outline: as §1
row,Sequence,PBM binding z-score
1,CTCCAAAGGTCGTGCTCAGGTGAGTATACCAAAC,0.883
2,TAGCCAAGGTCATGGGCCAGTATACCACGCGAAC,1.56
3,CGAACTACGTCAGAACAGGACAGTGAAGGATGAT,-0.549
4,ATATGTTGGTTATCGGGTCATTCAGTTTGCGCAT,2.6
5,ACAGACAGGTTATGAAGGTAACTCAGGCTATCAT,0.3
6,CCGACTGGGGCAGAAAGGATACCATACCATCCGG,0.646
7,TCACGGAGGACACGAAAGGTCAGAGCTCGACATC,1.84
8,TGTCAAAGTTCAAAGGCAACGTAAGTATCCACAC,-0.195
9,CCTCGCAGGCCAATCTGGGTCACTCAAGGCTTGA,3.89
10,GCGACTGGGGCATCAGCAGGTTACCATTACTTAA,3.98
11,TAGCCTAGGTCATGGGCCAGTATCCCACGCGAAC,1.1
12,TCATATAGGTAAAAGGTGAAATTCGGTGTGGTAA,5.31
13,CCTATTAGATGACCATAAGGGCAACCGAAGCTCG,-0.108
14,AGAACGAGGGCACGCTGAGTTGGTAGCAGAGTAG,4.25
15,AGCACGAGGGCAATGAGTTGATAGCACGGGTGGC,1.23
16,CCGACTGGGGCATAAAGTTACCATAAGCCAGCCC,2.19
17,CGAACTAGGTCATCCAGGACAGTAAATACATTGA,7.97
18,ATCTCTAGGTGAAGATAGTTCAGTGAATGCAAAT,4.18
19,ACTATTAGTTGACTTGGGGCAACCGATACGACGC,0.684
20,TAGCTTAGGTCATTGGGCCAGTATAGTACGCATC,2.21

row,Sequence,PBM binding z-score
1,AGAATGCGGTTATTAAGATCAGGGAATTGCGGTC,-0.161
2,TCTTGTAGATAAGCAGGTTAAGAAAGCTGGCCAA,1.32
3,GCATATAGGTAATACAAGGTGAAAGTTCGATTGT,3.93
4,GATACAGGGTCAAGGCCAGACTACGCGTATTGAT,2.8
5,TCGGCTAGGTCAGTTGGTCAGCTAACGAGCTGCC,1.62
6,AGTAAAAGTTCAGGACGAGGTAACGTAAAGCACG,-0.481
7,AGAACGAGGGCAATGAGTTGATAACACGGGTGGC,2.99
8,TGAATGAGGTTATAAGCTCAGGGAACGTTGCAAA,1.28
9,TCTATTAGTTGATTAGGGCATCCGAAACAGCGGA,2.14
10,ATATGTAGGTTAAGGGTAATTCAGGTTGGTTCGC,7.67
11,CAAACTAGGTCACAGAGGTCAAATTCCGTGCGTA,8.77
12,CGAACGAGGGCATGAGTGGATAGCAAATGCCGAT,2.74
13,CCGAGTAGGTTATGGGGCATTCCGGCAACGGTGA,3.2
14,CGTCCCAGGTCATAGGAGGTCAGTGAAGACAGAT,1.76
15,TTACCAAGTTGAAGGTCGTTGATCCCTCTGTAGA,0.297
16,GCACCAAGGTGAATAGGTCGTTGATGAGTAGGCG,2.07
17,ATCGAAAGGTCGTGAGGTGAGTAGACAGAAAGGC,0.467
18,CGAACTAGGTGATCCAGGACAGTGAATACATTGA,5.95
19,TCTTGTAGATTAACAGGAGGTTAAGAAAGATCGA,1.1
20,AGAATGAGGTTATTAATATCAGGGAATTGCGGTC,2.96

# From the supplement of paper PMC6555819
